The source of these data is PubChem BioAssay (Tox21).

Unmarked numbers belong to inactive results. Records with an inconclusive call do not appear. Activity calls are given as the source filed them. The call rests on the fitted dose curve; in most records, active means well fitted curve in the direction sought with a large enough effect in the repeat runs; inconclusive means weak or mixed curves; inactive means no such curve, though single readings can be large; an effect the other way counts as inactive or inconclusive.

Test [1] can be described thus: A CellTox Green Cytotoxicity Assay to monitor cytotoxicity in HEK293 cells - 40 hour (AID 1224871). Further: nearly all actives have a fitted effect of over 45% in size. Further: potency means the concentration at half of the fitted maximal effect. In short, it runs like this: (§1)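 Cytotoxicity was tracked continuously in HEK293 cells by a DNA-binding dye excluded from viable cells. Compounds were transferred in DMSO 5 h after seeding; fluorescence was recorded at intervals up to 40 h.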
Test [2] can be described thus: qHTS RealTime-Glo MT Cell Viability Assay in HEK293 cells - 16 hour (AID 1224872). Further: top concentration of the series differs between compounds; nearly all actives have a fitted effect of over 50% in size. In short, it runs like this:
(§2)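 Assay medium contained NanoLuc luciferase plus cell-permeant prosubstrate, added with HEK293 cells at 600 cells/well. After 5 h at 37 C/5% CO2 compounds were added; plates stayed at 37 C for 40 h with serial luminescence reads.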
In general terms: Quantitative high-throughput screening tests each substance at several concentrations.

Test [3] is described as follows: qHTS RealTime-Glo MT Cell Viability Assay in HEK293 cells - 40 hour (AID 1224874). Further: nearly all actives have a fitted effect of over 50% in size. The settings on record: RealTime-Glo luminescence; max response: hits give low values. The method in brief:
(§3)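 Nonlytic bioluminescent viability monitoring. HEK293 at 600 cells/well with reagent; 5 h settle; compound transfer by pintool; plates held at 37 C and read at set time points.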

A short description of test [4]: A CellTox Green Cytotoxicity Assay to monitor cytotoxicity in HEK293 cells - 24 hour (AID 1224875). Further: nearly all actives have a fitted effect of over 45% in size. Further: potency means the concentration at half of the fitted maximal effect. In short, it runs like this: as §1
The nature of test [5]: A CellTox Green Cytotoxicity Assay to monitor cytotoxicity in HepG2 cells - 16 hour (AID 1224876). Further: nearly all actives have a fitted effect of over 45% in size. Further: potency means the concentration at half of the fitted maximal effect. The method in brief: (§4)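 Real-time, homogeneous cytotoxicity readout: dead-cell DNA staining by CellTox Green in HepG2 monolayers, fluorescence measured at timed intervals up to 40 h of continuous compound exposure.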
The nature of test [6]: A CellTox Green Cytotoxicity Assay to monitor cytotoxicity in HepG2 cells - 24 hour (AID 1224878). Further: nearly all actives have a fitted effect of over 45% in size. Further: potency means the concentration at half of the fitted maximal effect. In short, it runs like this: as §4
Test [7] is described as follows: A CellTox Green Cytotoxicity Assay to monitor cytotoxicity in HepG2 cells - 40 hour (AID 1224879). Further: nearly all actives have a fitted effect of over 40% in size. Further: potency means the concentration at half of the fitted maximal effect. The method in brief: as §4
Test [8] in a line: qHTS RealTime-Glo MT Cell Viability Assay in HEK293 cells - 0 hour (AID 1224880). The method in brief: as §3
Test [9] in a line: A CellTox Green Cytotoxicity Assay to monitor cytotoxicity in HEK293 cells - 32 hour (AID 1224881). Further: nearly all actives have a fitted effect of over 40% in size. Further: potency means the concentration at half of the fitted maximal effect. In short, it runs like this:
as §1

Test [10] can be described thus: A CellTox Green Cytotoxicity Assay to monitor cytotoxicity in HepG2 cells - 0 hour (AID 1224882). Further: nearly all actives have a fitted effect of over 35% in size. The method in brief:
as §4

Test [11] in a line: A CellTox Green Cytotoxicity Assay to monitor cytotoxicity in HEK293 cells - 8 hour (AID 1224884). Further: nearly all actives have a fitted effect of over 35% in size. The method in brief:
as §1

Test [12] in a line: qHTS RealTime-Glo MT Cell Viability Assay in HepG2 cells - 16 hour (AID 1224885). Further: nearly all actives have a fitted effect of over 50% in size. In short, it runs like this: (§5)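 qHTS, HepG2, 600 cells/well, RealTime-Glo (NanoLuc + prosubstrate) added with cells; 5 h preincubation; DMSO compound addition; 37 C; luminescence at 0/8/16/24/32/40 h.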
Test [13] can be described thus: qHTS RealTime-Glo MT Cell Viability Assay in HEK293 cells - 24 hour (AID 1224886). Further: top concentration of the series differs between compounds; nearly all actives have a fitted effect of over 50% in size. The method in brief: as §2
A short description of test [14]: qHTS RealTime-Glo MT Cell Viability Assay in HEK293 cells - 8 hour (AID 1224887). In short, it runs like this:
as §3

A short description of test [15]: A CellTox Green Cytotoxicity Assay to monitor cytotoxicity in HepG2 cells - 8 hour (AID 1224890). Further: nearly all actives have a fitted effect of over 45% in size. The method in brief: as §4
A short description of test [16]: qHTS RealTime-Glo MT Cell Viability Assay in HepG2 cells - 8 hour (AID 1224873). Further: nearly all actives have a fitted effect of over 55% in size. In short, it runs like this:
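Real-time viability: cells seeded at 600 per well together with NanoLuc and cell-permeant prosubstrate, compounds added after 5 h incubation. Luminescence tracked at 0, 8, 16, 24, 32 and 40 h of exposure.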

Test [17] can be described thus: A CellTox Green Cytotoxicity Assay to monitor cytotoxicity in HepG2 cells - 32 hour (AID 1224883). Further: nearly all actives have a fitted effect of over 50% in size. Further: potency means the concentration at half of the fitted maximal effect. In short, it runs like this: as §4
A short description of test [18]: A CellTox Green Cytotoxicity Assay to monitor cytotoxicity in HEK293 cells - 16 hour (AID 1224888). Further: nearly all actives have a fitted effect of over 35% in size. The method in brief: as §1
Test [19] is described as follows: qHTS RealTime-Glo MT Cell Viability Assay in HepG2 cells - 32 hour (AID 1224877). Further: nearly all actives have a fitted effect of over 55% in size. In short, it runs like this:
as §5

A short description of test [20]: qHTS RealTime-Glo MT Cell Viability Assay in HepG2 cells - 0 hour (AID 1224889). Further: nearly all actives have a fitted effect of over 50% in size. In short, it runs like this: as §5
On the % scale 0 is the no-effect control and ±100 the full control effect.

For the compound `CC(C)C[C@H](NC(=O)OCC1c2ccccc2-c2ccccc21)C(=O)O`, the Potency result in test [1], in [2], in test [4], in test [5], in test [6] and in [7] was “inactive” each time. Further, the Potency entry in test [9], in test [10], in test [11], in [13], in test [14] and in test [15] was “inactive” each time. The max response in test [3] was -12.9%. Moreover, the result in test [8] and in [12] was inactive.
As for `C[C@]12CCC(=O)C=C1CC[C@@H]1[C@@H]2CC[C@@]2(C)[C@H]1CC[C@]2(O)C(=O)CO`, the Potency result in test [1], in test [2], in test [4], in test [5], in test [6] and in test [9] was “inactive” each time. Besides, the Potency entry in [10], in test [17], in test [11], in test [14], in test [18] and in test [15] was “inactive” throughout. For the same compound, the compound was called inactive in test [16] and in test [12].
With `CCCC(CCC)(C(=O)OCC)C(=O)OCC`, the Potency entry in [1], in [2], in test [5], in [19], in test [6] and in test [7] was “inactive” each time. Moreover, the Potency result in test [9], in test [10], in test [17], in test [11], in test [13] and in test [14] was “inactive” throughout. Besides, the Potency entry in [20] and in test [15] was “inactive” in each case. In addition, in test [3], the max response was 0.553%. The outcome in test [8] and in test [12] was inactive.
Turning to `Oc1ccccc1C=NCc1ccccc1`, the Potency entry in test [1], in [2], in test [5], in test [6], in test [7] and in test [9] was “inactive” throughout. Besides, the Potency entry in [10], in test [17], in test [11], in test [13], in test [14] and in test [20] was “inactive” each time. Also, the Potency entry in test [15] is “inactive”. Also, the call in test [16], in [8] and in test [12] was inactive. The max response in [3] is 1.18%.
With `CCCC1CCC(=O)O1` (centres undefined), the Potency result in test [1], in [2], in test [4], in test [5], in [6] and in test [7] was “inactive” throughout. For the same compound, the Potency entry in test [9], in [10], in test [17], in test [11], in [13] and in test [14] was “inactive” each time. For the same compound, the Potency entry in test [18], in test [20] and in test [15] was “inactive” each time. In [3], the max response was 4.54%. For the same compound, the call in [8] and in test [12] was inactive.
In the case of `Oc1ccccc1F`, the Potency result in test [1], in [2], in [4], in [5], in test [19] and in [6] was “inactive” throughout. Moreover, the Potency entry in [7], in [9], in test [10], in test [17], in test [11] and in [13] was “inactive” throughout. The Potency entry in [14], in [18], in [20] and in test [15] was “inactive” throughout. In addition, the max response in test [3] is 16.1%. Also, the compound was called inactive in [12].
As for `CN(C)CC[C@@H](c1ccc(Cl)cc1)c1ccccn1`, the Potency result in test [1], in test [2], in test [5], in test [6], in test [7] and in test [9] was “inactive” throughout. Also, the Potency result in test [10], in test [17], in test [11], in [13], in test [14] and in test [18] was “inactive” each time. Besides, the Potency entry in test [20] and in [15] was “inactive” each time. Further, the outcome in test [16] and in test [12] was inactive. In addition, the max response in [3] was -0.584%.
Consider `CCOc1ccc(NC(N)=O)cc1`, for which the Potency result in [1], in [2], in [4], in test [5], in test [19] and in test [6] was “inactive” in each case. Moreover, the Potency entry in [10], in test [11], in [13], in [14], in [18] and in test [20] was “inactive” throughout. Besides, the Potency entry in test [15] was “inactive”. Also, in test [3], the max response was 4.66%. Also, the outcome in test [8] and in test [12] was inactive.
On to `NC(=O)NS(=O)(=O)c1ccc(Cl)cc1`, for which the Potency entry in test [1], in test [2], in test [4], in test [5], in test [19] and in test [6] was “inactive” each time. For the same compound, the Potency result in test [7], in test [9], in test [10], in test [11], in [13] and in test [14] was “inactive” throughout. For the same compound, the Potency result in test [20] and in [15] was “inactive” throughout. Further, in test [3], the max response is 0.44%. The compound was classed as inactive in test [12].
Regarding `CC(C)=CCC[C@](C)(O)[C@@H]1CC=C(C)CC1`, the Potency in [1] is 49 µM (active); in test [5] it was 43.6 µM (active); in [6], 43.6 µM (active); in test [7], 49 µM (active); in test [17], 43.6 µM (active). The Potency result in test [2], in test [4], in [19], in test [10], in [11] and in test [13] was “inactive” throughout. Besides, the Potency entry in test [14], in test [18] and in test [20] was “inactive” each time. Besides, in test [3], the max response is -6.23%. Moreover, the result in test [12] was inactive.
Take `OC[C@H]1O[C@@H](O[C@H]2[C@H](O)[C@@H](O)[C@H](O)O[C@@H]2CO)[C@H](O)[C@@H](O)[C@H]1O`: the Potency result in test [1], in test [2], in test [4], in [5], in test [19] and in [6] was “inactive” throughout. Moreover, the Potency entry in test [7], in test [9], in test [10], in [17], in test [11] and in test [13] was “inactive” throughout. For the same compound, the Potency result in [14], in [18], in test [20] and in test [15] was “inactive” throughout. Moreover, in [3], the max response was 0.3%. In addition, the call in [8] and in [12] was inactive.
As to `Clc1cccc(-c2cc(Cl)cc(Cl)c2)c1`, the Potency in test [1] was 37.5 µM (active); in test [4] it was 42.1 µM (active); in [9], 42.1 µM (active). Besides, the Potency result in test [2], in [5], in test [19], in test [10], in [13] and in [14] was “inactive” each time. For the same compound, the Potency entry in test [20] and in test [15] was “inactive” each time. In addition, the max response in [3] was -9.77%. Besides, the compound was classed as inactive in [8] and in test [12].
In the case of `Cc1cc(NS(=O)(=O)c2ccc(N)cc2)nc(C)n1`, the Potency entry in test [1], in test [2], in test [4], in test [19], in test [9] and in [10] was “inactive” throughout. Besides, the Potency result in test [11], in [13], in test [14], in test [18], in test [20] and in test [15] was “inactive” each time. Besides, the max response in [3] is -0.863%. Also, the outcome in [8] and in [12] was inactive.
Consider `c1ccc(CN(CC2=NCCN2)c2ccccc2)cc1`, for which the Potency result in test [1], in [2], in test [5], in test [6], in test [9] and in test [10] was “inactive” in each case. Also, the Potency result in [17], in [11], in test [13], in test [14], in test [18] and in test [20] was “inactive” each time. The Potency result in test [15] was “inactive”. In addition, the call in [16] and in [12] was inactive. Moreover, the max response in test [3] was -19.9%.
`CCCCCCn1c(=O)c2c(ncn2C)n(C)c1=O`: the Potency entry in test [1], in test [2], in test [4], in test [5], in test [6] and in test [7] was “inactive” throughout. The Potency entry in [9], in test [10], in [17], in test [11], in [13] and in test [14] was “inactive” throughout. Besides, the Potency result in test [20] and in test [15] was “inactive” each time. Also, the max response in test [3] was -1.75%. Further, the compound was called inactive in test [8].
